The list is a sample of the results. How many sequences the whole screen found active is unknown.
B1: il2ra_site2_2erj_sap_27_mot_HHH_b1_06697_000000025_0001_41_54_H_._HHH_b2_06097_0001_0000200013_0000001_0_0001 (protein)
chain: SSSSDKLRELYKLAVELMRLVAEGDEERFEEVAEEVRKLVEELDSRTAREILEALERKIKSSSSS
B2: il2ra_site2_3nfp_sap_22_mot_ems_3hM_1278_af2_000000151_0001_43_60_H_._HHH_b2_04893_0001_0000100005_0000001_0_0001 (protein)
chain: SSSSSEELEELIEQARELLEEGDKYEAAQVVLRASRLALELNDPEAARRILELFEEIQRTSSSSS
B3: il2ra_site2_3nfp_sap_18_mot_7f6a3539c8daa08639e4cdbcc6f77908_0001_af2_000000032_0001_16_31_H_._HHH_b1_04314_af2_0001_0000300027_0000001_0_0001 (protein)
chain: SSSSDKSEEYLRIALELLEEAIKAGDEEAARSHLEVAKAAAESHNDEEVEERLEELEELLSSSSS
B4: il2ra_site2_2erj_sap_12_mot_HHH_b1_05666_000000037_0001_42_55_H_._HHH_b2_06677_0001_0000400020_0000001_0_0001 (protein)
chain: SSSSDERLHELYKLANELLRLEFEGDEERIEELLQRVRELAEELKSDAARELVERVEKKLSSSSS
B5: il2ra_site1_1z92_normal_mot_HHH_b2_05027_000000150_0001_42_56_H_._HHH_b2_03014_0001_0000400026_0000001_0 (protein)
chain: SSSSSSSEEWLEELVELVIKRSDDPEEQEELRRLLEELREEGDPELWLELAQLLIEIASSSSSSS
B6: il2ra_site1_3nfp_sap_17_mot_HHH_b1_06312_000000077_0001_1_18_H_._HHH_b1_02603_af2_0001_0000500014_0000001_0_0001_af2pred_0001_af2pred_1 (protein)
chain: SSSSDVEEFLEEIKEELREALEKGDARLAARIFKEASKKLREKGNPELAEELYEFLRKLISSSSS
B7: il2ra_site2_2erj_sap_25_mot_HHH_b1_02841_000000060_0001_43_57_H_._HHH_b1_02445_af2_0001_0000300014_0000001_0_0001 (protein)
chain: SSSSDTEERVEEVLEEARKAYEEGDLHEVYRLAVEAMRIASENNDQEALELVLRFIEELSSSSSS
B8: il2ra_site1_2b5i_sap_8_mot_HHH_b1_04517_000000040_0001_39_52_H_._HHH_b2_05314_0001_0000400027_0000001_0_0001_af2pred_dldesign_0_af2pred (protein)
chain: SSSDPKALAETAAAIVEELEEKYNLNLEQSAVLERLAVELVWKGVSPEEIRRRLEALAKELSSSS
B9: il2ra_site1_1z92_normal_mot_01209686ea234b34325f918445e6eade_0001_af2_000000154_0001_18_33_H_._HHH_b1_01021_0001_0000100004_0000001_0_af2pred_0001_1_af2pred_swa … (protein)
chain: SSSSSDELEEFIEELVKELGLDEEAKETLERLLEKLQEQGVSERAIRRALERMARRMRGSSSSSS
B10: il2ra_site2_3nfp_sap_11_mot_HHH_b1_00882_af2_000000293_0001_1_18_H_._HHH_b1_01194_af2_0001_0000300012_0000001_0_0001 (protein)
chain: SSSSSSSLYELLQEAVEAAKNGNPEEAKEILEQALEEAREAGDEEAEHFIEWFIKAVRSSSSSSS
B11: il2ra_site2_2erj_normal_mot_HHH_b1_04373_af2_000000118_0001_18_33_H_._HHH_b2_00961_af2_0001_0000900028_0000001_1 (protein)
chain: SSSSSDEEEVERRVRELLEEAEKVDLEEAYKLAVEALHLAAENRDPELLRLILEWVEKHSSSSSS
B12: il2ra_site2_3nfp_sap_15_mot_HHH_b1_02990_000000128_0001_41_58_H_._HHH_b1_03794_0001_0000400021_0000001_0_0001 (protein)
chain: SEAEEIIKLIAELLGTPPERVRERVEDAAEIVNRPPEEAAAYLLAQVALELGDPELEKEAKRLSR
B13: il2ra_site2_2erj_sap_28_mot_HHH_b1_08185_000000106_0001_41_55_H_._HHH_b2_03845_af2_0001_0001200037_0000001_0_0001 (protein)
chain: SSSSDEEEERLEELVERAERLLKEGNPEEAWEVLREAATLAWELGDEEIWSRLSKLTAEVASSSS
B14: il2ra_site1_1z92_normal_mot_54e474eed2d0515e81978198f0f96ec2_0001_000000202_0001_15_30_H_._8eb524b276bbb897fd8f0cca34c37a2d_0001_af2_0001_0000300018_0000001_0_a … (protein)
chain: DVEEEIEEALKELGVPPEEIKVVKRDFRLAREAGIPPEQVLRALINAARASGDEELTEALELVLK
B15: il2ra_site1_3nfp_normal_mot_e80b558ee5422d85aa46efdc370d0602_0001_af2_000000114_0001_54_65_H_._HEEHE_2247_0002_0000400019_0000001_0_af2pred_0001_af2pred (protein)
chain: DRQEILQEDAELISKVAGVTSVHVEVENGHVTVTVEADNRRARALLRILREAAKIAGLEVEITIE
B16: il2ra_site2_2erj_normal_mot_HHH_b1_02757_000000121_0001_41_57_H_._HHH_b1_02256_0001_0000700046_0000001_0_af2pred_0001_af2pred (protein)
chain: SSSSSSSVEEEVKELLEQAKHIPDIREALKVLEEADRLALENDNEELLELITRVLRELSSSSSSS
B17: il2ra_site2_2erj_normal_mot_HHH_b2_04744_000000294_0001_42_58_H_._HHH_b1_07967_af2_0001_0000500022_0000001_0 (protein)
chain: SSSSDEEERLEELLKELEELSRKRDFHRFAEVFSEILELVEENNDEEAALIAFRIMREHFGSSSS
B18: il2ra_site1_2b5i_normal_mot_f5ff40796168375b462bec8614a1db4a_0001_1_000000138_0001_53_65_H_._HHH_b2_01775_0001_0000500027_0000001_0_af2pred_dldesign_0_af2pred (protein)
chain: SSSSSSEKRELIQALIDEAKKEEDKRLAKRLLLLALRLARKHNDEELIAEIEALLKELESSSSSS
B19: il2ra_site2_2erj_sap_16_mot_HHH_b2_07792_af2_000000252_0001_18_34_H_._HHH_b1_07975_af2_0001_0000200006_0000001_0_0001 (protein)
chain: SSSSSDTEEEVEELLEQAKRITDLREVYRLAVEALHLAARVQDPELQRLVAEVVEELSRSSSSSS
B20: il2ra_site2_2erj_sap_19_mot_HHH_b2_01275_af2_000000073_0001_23_39_H_._HHH_b1_01063_af2_0001_0000200019_0000001_0_0001 (protein)
chain: SSSSDKLRELYELAVEVLRAVARGDEEEAERLLEEAKELAEELDSPNAREALENNKRLLKSSSSS
B21: il2ra_site2_2erj_sap_14_mot_HHH_b2_01204_af2_000000056_0001_19_34_H_._HHH_b2_03878_0001_0000200011_0000001_0_0001 (protein)
chain: SSSSDWLHELYELASEITRLLAEGDPEEARRLLEELEELAEENDSPNAEEIVERLEKKIESSSSS
B22: il2ra_site1_2b5i_sap_14_mot_HHH_b2_01684_af2_000000128_0001_1_17_H_._HHH_b1_05605_0001_0000200010_0000001_0_0001_af2pred_dldesign_0_af2pred (protein)
chain: SSSSSSSSDRRALLEEANKAFQAGDVEALEALLERAEAAGWEKVARTIRKAIEALLESSSSSSSS
B23: il2ra_site1_2b5i_sap_9_mot_HHH_b2_02740_000000236_0001_1_21_H_._HHH_b1_02398_0001_0000300016_0000001_0_0001 (protein)
chain: SSSSDDELFHEIDELFREASRLFLNGNPEEAEKVLEKAIRLAEEGGDESTAEDLRRFLELLSSSS
B24: il2ra_site2_3nfp_sap_25_mot_HHH_b2_06150_000000217_0001_39_53_H_._HHH_b2_05014_af2_0001_0000300011_0000001_0_0001 (protein)
chain: DEVSEVIWRLREEGDPELAFLLFAVRADVLYKHDPELEEELEKLIELAERDPEKAKELAEELLRR
B25: il2ra_site2_2erj_normal_mot_HHH_b2_01353_af2_000000049_0001_23_39_H_._HHH_b1_04436_af2_0001_0000200013_0000001_0 (protein)
chain: SSSSDEIEELLEKAKELLEKGNPEEAEEVLRRASVAAFENRDHEAFAEIAELLRIVAELEASSSS
B26: il2ra_site1_1z92_sap_28_mot_HHH_b1_00661_af2_000000033_0001_38_50_H_._HHH_b2_00267_af2_0001_0000300009_0000001_0_0001_af2pred_0001_af2pred_1 (protein)
chain: PEELAEQAEELLKNGNPEEAEKVLRELAKELGNEEVFERDLEHAERNLGNPEQALLSLIKALSFV
B27: il2ra_site1_1z92_sap_12_mot_HHH_b2_04974_000000012_0001_1_17_H_._HHH_b1_06150_af2_0001_0000300041_0000001_0_0001_af2pred_dldesign_0_af2pred (protein)
chain: SSSSSSPYQRARDLILEINKARQAGDTEKFDELLAELEKLAKELESNTLLRFIEHARKELSSSSS
B28: il2ra_site2_2erj_normal_mot_HHH_b2_06912_000000039_0001_38_52_H_._HHH_b2_01292_0001_0000100004_0000001_0 (protein)
chain: SSSSSDKEESEKLAEEAHELILRNPERVEEIVEEFRRELEELNDPIAVRYLELVRRDVNSSSSSS
B29: il2ra_site2_3nfp_sap_24_mot_HHH_b1_03818_000000217_0001_1_20_H_._HHH_b1_04518_af2_0001_0000400014_0000001_0_0001 (protein)
chain: SEKDLIEMSLEMIKAHALLHGNEEVQEIVEELERLLEEAKRKNDEELREEVAERAAELIERVLES
B30: il2ra_site2_2erj_normal_mot_HHH_b2_00494_000000216_0001_41_54_H_._HHH_b1_07802_af2_0001_0000300011_0000001_0 (protein)
chain: SSSSNEELRRLYELADEALRLITEGNPEEAEKVLEEARELAERLNSENAREVVEFLEELLESSSS
B31: il2ra_site2_2erj_sap_21_mot_HHH_b2_00938_af2_000000099_0001_43_55_H_._HHH_b1_03152_af2_0001_0000100003_0000001_0_0001 (protein)
chain: SSSSLHEAFEIAVEAAAKISRLHREGNDEEAKRVFEEARERLEELGTENAREHLEHLFKALSSSS
B32: il2ra_site2_3nfp_normal_mot_HHH_b1_00660_af2_000000090_0001_40_57_H_._HHH_b1_02730_0001_0001000022_0000001_0 (protein)
chain: SSSSSDEEVRELLEQLRELIEKNDEEEFERLSREITNLAYELNNFELFALVQELRARFISSSSSS
B33: il2ra_site2_3nfp_normal_mot_HHH_b2_04451_000000238_0001_21_37_H_._HHH_b2_04195_af2_0001_0000200011_0000001_0 (protein)
chain: SSSSSEEEEVRELLEQARELLERGDPYEALELLAEASEIAAKLNNEELARLILELFEKVQKSSSS
B34: il2ra_site2_3nfp_normal_mot_HHH_b2_08209_000000146_0001_1_18_H_._HHH_b1_00160_0001_0000200018_0000001_0 (protein)
chain: SSSSSTEEERERVEELLEEAKEITDPEERKELLAEATQIAYEANDFELFALVADVVFELLSSSSS
B35: il2ra_site2_3nfp_sap_19_mot_HHH_b1_06699_000000048_0001_23_40_H_._ems_3hC_59_0001_0000100006_0000001_0_0001_af2pred_0001_af2pred (protein)
chain: SSSSSDAAEEAEELAEEARHVEDPEERERILRKAAELAYRARDHEVFAEIHLVIEELERSSSSSS
B36: il2ra_site1_3nfp_normal_mot_HHH_b2_08102_af2_000000255_0001_38_50_H_._HHH_b2_05157_0001_0000400017_0000001_0_af2pred_0001_af2pred (protein)
chain: SSSSDHLAREYTEWAKRRIRELLERGDEEAARRLLEKAKRSLEIAGDEEAVEELEKLYEELSSSS
B37: il2ra_site1_2b5i_normal_mot_HHH_b2_01040_af2_000000143_0001_42_56_H_._HHH_b1_04969_af2_0002_0000100009_0000001_0 (protein)
chain: SSSSSDEAEEAAREALELLRELLRVDEEEIKELLEEAHEKLEKLNDEALLKRVERLLRLLSSSSS

biological target: il2ra, P01589; experiment: yeast display titration
Sequence (P01589 whole entry): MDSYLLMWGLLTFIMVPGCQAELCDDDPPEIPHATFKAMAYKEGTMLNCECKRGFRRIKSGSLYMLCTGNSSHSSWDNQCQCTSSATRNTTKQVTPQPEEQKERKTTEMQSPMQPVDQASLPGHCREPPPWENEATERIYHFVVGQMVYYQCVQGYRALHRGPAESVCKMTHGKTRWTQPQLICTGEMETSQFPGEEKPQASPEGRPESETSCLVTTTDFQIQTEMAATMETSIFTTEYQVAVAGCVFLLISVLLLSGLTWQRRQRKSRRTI

Apparent Kd, inactive:
B1 no binding seen
B2 no binding seen
B3 no binding seen
B4 no binding seen
B5 no binding seen
B6 no binding seen
B7 no binding seen
B8 no binding seen
B9 no binding seen
B10 no binding seen
B11 no binding seen
B12 no binding seen
B13 no binding seen
B14 no binding seen
B15 no binding seen
B16 no binding seen
B17 no binding seen
B18 no binding seen
B19 no binding seen
B20 no binding seen
B21 no binding seen
B22 no binding seen
B23 no binding seen
B24 no binding seen
B25 no binding seen
B26 no binding seen
B27 no binding seen
B28 no binding seen
B29 no binding seen
B30 no binding seen
B31 no binding seen
B32 no binding seen
B33 no binding seen
B34 no binding seen
B35 no binding seen
B36 no binding seen
B37 no binding seen

Reference: article PMC10163288
